MITF inhib = blocks MITF activity. TRPM1 promoter luciferase, luminescence, 24 h. 37,000 tested, 0.28% active. inhibition, % (test concentration not listed); in the data active = inhibition above about 85%;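 also: human melanocyte line stably carrying TRPM1 promoter luciferase reporter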
BJeLR viability = lowers viability of BJeLR cells. AID 2275. 30,000 tested, 0.64% active. viability loss activity score, % (test concentration not listed). BJeLR fibroblasts viability, CellTiterGlo ATP luminescence, 48 h; HRASV12, hTERT and SV40 LT/ST transformed; in the data active = viability loss activity score above about 50%;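 also: higher score means fewer live cells and less ATP luminescence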
Shh pathway inh = Sonic Hedgehog pathway inhibition. Shh-LIGHT2 Gli-luciferase reporter, 30 h. inhibition, % (concentration not given with the values). 22,000 tested, 2.1% active;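 active = mean inhibition across valid replicates above about 65%, limit read from the data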;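 also: pathway switched on by Shh-conditioned medium diluted 1 in 25 in low serum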
Numbers stand for hits. Shown is part of a subset that was picked to be rich in hits.

Results for COc1ccc(Nc2c3c(nc4ccc(NC(=O)C5CC5)cc24)CCCC3)cc1OC ?
BJeLR viability: inactive

How did CCc1ccc(NC(=O)c2nn(-c3ccc(C)cc3)c(=O)c3c2c2ccccc2n3C)cc1 do in these assays?
BJeLR viability: inactive

Results for O=C(C1CCN(c2ncnc3c2sc2cccc(F)c23)CC1)N1CCCCCC1 ?
BJeLR viability: inactive

Results for CCOC(=O)CN1C(=O)S/C(=C\c2ccccc2OCc2ccccc2F)C1=O ?
BJeLR viability: inactive

Results for C[C@H]1CN([C@@H](C)CO)C(=O)c2cccc(NC(=O)NC3CCCCC3)c2O[C@H]1CN(C)S(=O)(=O)c1ccc(F)cc1 ?
MITF inhib: inactive; BJeLR viability: inactive; Shh pathway inh: 103

How did CCc1cccc(NC(=O)C(NC(=O)C2CCC(C)CC2)C(C)C)c1 (stereo not drawn) do in these assays?
BJeLR viability: inactive

How did Cc1ccc(S(=O)(=O)c2ccc(C)cc2)cc1 do in these assays?
MITF inhib: inactive; BJeLR viability: inactive; Shh pathway inh: inactive

What do the screens show for `COc1ccc(NC(=O)N(C)C[C@H]2OCCCC[C@@H](C)Oc3ccc(NS(=O)(=O)c4ccc(F)cc4)cc3C(=O)N([C@H](C)CO)C[C@@H]2C)cc1`?
MITF inhib: inactive; Shh pathway inh: inactive

Results for CN(C)c1ccc(C(=C2C=CC(=[N+](C)C)C=C2)c2ccc(N(C)C)cc2)cc1 ?
MITF inhib: 109; BJeLR viability: 127; Shh pathway inh: 97

What do the screens show for `O=C(c1cc2ccccn2n1)N1CCN(c2ccc(Cl)nn2)CC1`?
BJeLR viability: inactive

How did CCOC(=O)c1cnc2c(c(C3CC3)nn2C)c1N1CCOCC1 do in these assays?
MITF inhib: inactive; BJeLR viability: inactive

What do the screens show for `COc1cccc(-n2c(=O)c3c(C)c(C)sc3n(CC(=O)NCCC3=CCCCC3)c2=O)c1`?
BJeLR viability: inactive

How did O=C(O)C1CCC(Cn2c(SCc3ccccc3Cl)nc3ccsc3c2=O)CC1 (stereo not drawn) do in these assays?
BJeLR viability: inactive

How did C=C(C)C(=O)O[C@H]1[C@H]2C(=C)C(=O)O[C@@H]2C[C@@H](C)/C=C/C(=O)[C@](C)(O)[C@@H]1OC(=O)C(=C)C do in these assays?
MITF inhib: inconclusive; BJeLR viability: 72; Shh pathway inh: inactive

What do the screens show for `CC(C)(C)c1ccc(-c2n[nH]c(=S)n2/N=C/c2ccccn2)cc1`?
BJeLR viability: inactive

Results for CNC(=O)[C@H]1O[C@@H](n2cnc3c(NCc4cccc(I)c4)ncnc32)C(O)[C@H]1O (stereo partly drawn) ?
MITF inhib: inactive; BJeLR viability: inactive; Shh pathway inh: inactive

What do the screens show for `Cc1cc(Sc2nnc(/N=C/N(C)C)s2)c2ccccc2n1`?
BJeLR viability: 54

Results for C[C@@H]1CCCCO[C@H](CN(C)S(=O)(=O)c2ccc(F)cc2)[C@@H](C)CN([C@H](C)CO)C(=O)c2cc(NS(=O)(=O)c3ccc(F)cc3)ccc2O1 ?
MITF inhib: inactive; Shh pathway inh: inactive

How did CC1=NN(c2ccccc2)C(c2ccc(OCC(=O)N3CCCC3)cc2)C1 (stereo not drawn) do in these assays?
BJeLR viability: inactive

How did CCS(=O)(=O)CCSc1nc(-c2ccccc2)cc(-c2ccccc2)c1C#N do in these assays?
BJeLR viability: inactive

How did CC(C)C[C@@H](/C=C/S(C)(=O)=O)NC(=O)[C@H](CC(C)C)NC(=O)[C@H](CC(C)C)NC(=O)OCc1ccccc1 do in these assays?
MITF inhib: inactive; BJeLR viability: 116; Shh pathway inh: inactive

Screening results: PubChem BioAssay, Broad Institute
